HCV NS3h FP: blocks HCV NS3 helicase binding to DNA; NS3h Cy5-dT15 DNA binding, fluorescence polarization; inhibition, % at 100 µM; 16,000 compounds, 1.6% hits; AID 687043;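 active = inhibition above the average over every tested compound plus 3 SD, cut at about 40% in these data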
Cy5 interf NS3h: counter-screen for HCV NS3 helicase inhibitors: fluorescence interference; Cy5-dT15 DNA with NS3h; actives lie on both sides; signal over control mean, under 1 quenches; fluorescence interference ratio at 100 µM; 16,000 compounds, 6% hits; AID 720488;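 active = compound fluorescence over control fluorescence at most 0.8, a quencher, or at least a set upper limit, an enhancer; inactive = ratio between 0.8 and the set upper limit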
Large screens that a line does not name were inactive. Hits are enriched below; roughly 6.8% of the tested compounds scored in any of these assays.

COc1cc(OC)c(OC)cc1CN1CCN(Cc2cccc(OC)c2OC)CC1	none
CN(C)c1ccc(/C=C2/C(=O)NC(=O)N(CCCO)C2=O)cc1	none
CCC(=O)Nc1ccc(S(=O)(=O)N2CCCCCC2)cc1	Cy5 interf NS3h 0.74
CCCCC/C(=N/NC(=O)c1cccnc1)c1ccccc1	none
CC(=O)Nc1ccccc1NC(=O)c1ccccc1Br	none
CC(O)c1ccc(NC(=O)c2cnn3c2NC(c2cccs2)CC3C(F)(F)F)cc1 (stereo not given)	none
CCN(C(=O)c1cc(OC)c(OC)cc1[N+](=O)[O-])c1ccccc1	none
C/C(=N\N=C1/c2ccccc2C(=O)C1C(=O)C(c1ccccc1)c1ccccc1)c1cccs1 (stereo not given)	Cy5 interf NS3h 0.684
CC(Oc1ccccc1)C(=O)Nc1cc(C(N)=O)cc(C(N)=O)c1 (stereo not given)	none
Cc1ccc(CN2CCN(N=Cc3ccccc3Br)CC2)c(C)c1	none
O=C(Nc1ccc(F)cc1F)c1nn2c(c1Cl)NC(c1cccs1)CC2C(F)(F)F (stereo not given)	Cy5 interf NS3h 0.74
Cc1cc(=O)oc2c1ccc1oc(/C(=N/O)c3ccc(Cl)cc3)c(C)c12	none
COc1ccc(C2CC(c3ccc(C)cc3)=NN2C(C)=O)cc1OC (stereo not given)	none
COc1cc(/C=C2/SC(=NS(=O)(=O)c3ccccc3)NC2=O)c([N+](=O)[O-])cc1OC	none
COc1cc(/C=C2/SC(=S)NC2=O)ccc1OC(=O)c1cccc(Br)c1	Cy5 interf NS3h 0.76
O=C(NCCN1CCOCC1)c1cnn2c1NC(c1ccco1)CC2C(F)(F)F (stereo not given)	none
Cc1ccc(OCc2nnc(NC(=O)Nc3cccc(Cl)c3)s2)cc1C	none
C=CCN1C(=O)/C(=C/c2ccc(N(C)C)cc2)C(=O)NC1=S	Cy5 interf NS3h 1.2
CCOc1ccc(/C=C2\C(=O)NC(=O)N(c3cccc(Br)c3)C2=O)cc1Cl	Cy5 interf NS3h 1.2
N/C(=N\OCC(=O)Nc1ccc(F)cc1)c1nonc1N	none
O=C(/C=C/c1ccc(OCc2ccccc2)cc1)c1ccc2c(c1)OCCO2	none
CC(C)OCC(O)CNc1ccccc1 (stereo not given)	none
Cc1cc(Nc2cc(Cl)cc(Cl)c2)n2ncnc2n1	none
COc1ccc2nc(SCC(=O)Nc3ccccc3)[nH]c2c1	none
COc1ccc(Cl)cc1NC(=O)c1nn2c(c1Cl)NC(c1cccs1)CC2C(F)(F)F (stereo not given)	none
O=C(O)c1ccc(NC2=C(N3CCCCC3)C(=O)c3ccccc3C2=O)cc1	none
COc1ccc(C2CC(C(F)(F)F)n3ncc(C(=O)NC(C)(C)C)c3N2)cc1 (stereo not given)	Cy5 interf NS3h 0.69
COc1ccc(C2CC(C(F)(F)F)n3ncc(C(=O)N4CCN(Cc5ccccc5)CC4)c3N2)cc1OC (stereo not given)	Cy5 interf NS3h 0.609
Cc1cccc(C)c1NC(=O)CO/N=C(/N)c1nonc1N	Cy5 interf NS3h 0.71
Cc1ccc(N2C(=O)C3C4C=CC(C5CC45)C3C2=O)cc1Cl (stereo not given)	none
COc1cc(/C=C2\NC(=S)NC2=O)c([N+](=O)[O-])cc1OC	Cy5 interf NS3h 0.506
Cc1ccc(C2CC(C(F)(F)F)n3ncc(C(=O)NCCN4CCOCC4)c3N2)cc1 (stereo not given)	Cy5 interf NS3h 0.77
CCOc1ccc2nc(SCC(=O)Nc3cccc(C)c3)sc2c1	Cy5 interf NS3h 0.61
CCc1ccc(S(=O)(=O)Nc2cc3c(C(=O)O)c(C)oc3c3ccccc23)cc1	Cy5 interf NS3h 0.72
COc1ccc(S(=O)(=O)N2CCN(C(=O)c3cccs3)CC2)cc1	Cy5 interf NS3h 0.69
C/C(=N/N=C1\NC(=O)C(CC(=O)Nc2ccc(Cl)cc2Cl)S1)c1ccc(F)cc1 (stereo not given)	Cy5 interf NS3h 1.22
CC(O)c1ccc(NC(=O)c2cnn3c2NC(c2ccc(F)cc2)CC3C(F)(F)F)cc1 (stereo not given)	Cy5 interf NS3h 0.48
CC(O)C#CCN1C(C)CCCC1C (stereo not given)	none
O=C(Nc1c(C(=O)N2CCCCCC2)cnn1-c1ccccc1)c1cccc(F)c1	Cy5 interf NS3h 1.27
CCOC(=O)c1c(-c2ccc(C)cc2)csc1NC(=O)C(C)(C)C	Cy5 interf NS3h 0.69
Cc1cccc(-c2noc(COc3ccc(Cl)cc3)n2)c1	none
COc1cc(/C=C2/SC(=S)N(C)C2=O)cc(Cl)c1OCc1ccccc1Cl	none
CCOC(=O)C1=C(C)N=c2s/c(=C\c3ccc(OC)c(OC)c3OC)c(=O)n2C1c1ccc(Cl)cc1 (stereo not given)	none
Cc1ccc(C(=O)Nc2ccc(S(=O)(=O)N3CCCC3)cc2)cc1	none
COc1ccc(OC)c(/C=C2/SC(=S)N(CNc3cccc(Cl)c3)C2=O)c1	Cy5 interf NS3h 0.6
O=C(O)c1ccc(NC(=O)c2ccc3c(c2)C(=O)N(c2ccc(C(=O)O)cc2)C3=O)cc1	none
O=c1oc(-c2ccc(Cl)cc2Cl)nc2ccccc12	none
CN1C(=O)/C(=C2/C(=O)N(CC(N)=O)c3ccccc32)SC1=S	none
O=C(Nc1ccc(S(=O)(=O)N2CCCCCC2)cc1)c1ccc(F)cc1	none
O=C(c1ccc(Cl)c(Cl)c1)N1CCN(c2ccc([N+](=O)[O-])c(N3CCOCC3)c2)CC1	Cy5 interf NS3h 0.65
